Among the data in PubChem BioAssay (NCATS) are Potency values, retold here.

Assay [1] in a line: Quantitative High-Throughput drug screen in 47 multiple myeloma cell lines against the NCATS MIPE library collection: FR4_PLB cell viability assay (AID 1918924; further: nearly all actives have a fitted effect of over 35% in size). In short, it runs like this:
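Inhibition of cell viability is measured here. Each line was plated at 500 cells per well, treated with MIPE 4.0 drugs, kept 48 hours at 37C, then assayed for ATP content by CellTiter-Glo luminescence.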

Assay [2] is described as follows: Quantitative High-Throughput drug screen in 47 multiple myeloma cell lines against the NCATS MIPE library collection: EJM_DSMZ cell viability assay (AID 1918926; further: nearly all actives have a fitted effect of over 30% in size). In short, it runs like this:
(§1)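 Luminescent ATP measurement with CellTiter-Glo gives viability, scaled between DMSO-only wells (100%) and media-only wells (0%). Cells, 500 per well, faced library compounds for 48 hours at 37C.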

Assay [3] can be described thus: Quantitative High-Throughput drug screen in 47 multiple myeloma cell lines against the NCATS MIPE library collection: AMO1_DSMZ cell viability assay (AID 1918927; further: nearly all actives have a fitted effect of over 30% in size). In short, it runs like this:
as §1

The nature of assay [4]: Quantitative High-Throughput drug screen in 47 multiple myeloma cell lines against the NCATS MIPE library collection: ARP1_JJKsccF8 cell viability assay (AID 1918928; further: nearly all actives have a fitted effect of over 40% in size). In short, it runs like this: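 ATP readout (CellTiter-Glo), 48 h drug incubation, 37 °C/5% CO2, 500 cells per well; normalisation to DMSO (100%) and media-only (0%) controls.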
Assay [5] can be described thus: Quantitative High-Throughput drug screen in 47 multiple myeloma cell lines against the NCATS MIPE library collection: ARD_JJKsccE7 cell viability assay (AID 1918929). Put shortly:
as §1

Assay [6] can be described thus: Quantitative High-Throughput drug screen in 47 multiple myeloma cell lines against the NCATS MIPE library collection: Delta47_JCRB cell viability assay (AID 1918925; further: nearly all actives have a fitted effect of over 45% in size). Put shortly: as §1

Structures are written as SMILES. Records with an inconclusive call do not appear. Active and inactive are the calls of the source. The call rests on the fitted dose curve; in most records, active means well fitted cell-killing curve with a large enough effect; inconclusive means small, poorly fitted or top-dose-only effect, or effect the other way; inactive means no such curve, though single readings can be large or run the other way.
Potency means the concentration at half of the fitted maximal effect.

In the case of `CC(C)c1cnn2c(NCc3ccccc3)cc(NCCCCCCN)nc12`, the Potency was 18.7 µM (active) in assay [1]; 13.2 µM (active) in assay [2]; 23.5 µM (active) in assay [3]; 16.6 µM (active) in assay [4]; 20.9 µM (active) in assay [5].

As for `OC[C@@H](O)[C@@H](O)[C@H](O)[C@@H](O)CO`, the Potency entry in assay [1], in assay [2] and in assay [4] was “inactive” each time. In addition, the Potency in assay [3] was 5.9 µM (active).

As for `CC[C@H]1OC(=O)[C@H](C)[C@@H](O[C@H]2C[C@@](C)(OC)[C@@H](O)[C@H](C)O2)[C@H](C)[C@@H](O[C@@H]2O[C@@H](C)C[C@H](N(C)C)[C@@H]2O)[C@](C)(O)C[C@@H](C)C(=O)[C@H](C)[C@@H](O)[C@]1(C)O`, the Potency result in assay [1], in assay [2], in assay [3], in assay [4] and in assay [5] was “inactive” each time.

For `COc1cc(C(C)C)c(Oc2cnc(NC(CO)CO)nc2N)cc1I`, the Potency in assay [1] is 5.26 µM (active); in assay [2], 0.469 µM (active); in assay [3] it was 14.8 µM (active). For the same compound, the Potency entry in assay [4] is “inactive”.

`CNC(=O)c1ccc(Nc2cc(Nc3ccccc3S(=O)(=O)C(C)C)c3cc[nH]c3n2)nc1`: the Potency in assay [1] is 4.69 µM (active); in assay [2], 6.62 µM (active); in assay [3], 2.09 µM (active); in assay [4], 18.7 µM (active); in assay [5], 1.87 µM (active).

Regarding `Cc1ccc([N+](=O)[O-])cc1S(=O)(=O)N(C)N=Cc1cnc2ccc(Br)cn12`, the Potency is 0.0166 µM (active) in assay [1]; 0.0235 µM (active) in assay [2]; 0.0148 µM (active) in assay [3]; 0.0264 µM (active) in assay [4]; 0.0118 µM (active) in assay [5].

In the case of `CC(C)N(CC[C@H](c1ccccc1)c1cc(CO)ccc1O)C(C)C`, the Potency entry in assay [1], in assay [2], in assay [3] and in assay [4] was “inactive” in each case.

In the case of `CCC(C(=O)O)C1CCC(C)C(C(C)C(O)C(C)C(=O)C(CC)C2OC3(C=CC(O)[C@@]4(CC[C@](C)(C5CC[C@@](O)(CC)C(C)O5)O4)O3)C(C)CC2C)O1` (stereo not given in full), the Potency in assay [1] was 16.6 µM (active); in assay [2], 5.9 µM (active); in assay [3], 0.132 µM (active); in assay [4], 1.87 µM (active); in assay [5] it was 0.209 µM (active).

As to `CCCCCN=C(N)NN=Cc1c[nH]c2ccc(OC)cc12`, the Potency is 2.35 µM (active) in assay [1], 13.2 µM (active) in assay [2], 1.32 µM (active) in assay [3] and 2.96 µM (active) in assay [5].

As for `CC(C)N1[N]C(=C2C=c3cc(O)ccc3=N2)c2c(N)ncnc21`, the Potency in assay [1] is 0.296 µM (active); in assay [2], 3.72 µM (active); in assay [4], 0.0833 µM (active).

As for `CC(C=CC1=C(C)CCCC1(C)C)=CC=CC(C)=CC(=O)Nc1ccc(O)cc1`, the Potency in assay [1] is 9.59 µM (active); in assay [2], 8.55 µM (active); in assay [3], 3.4 µM (active); in assay [4] it was 19.1 µM (active); in assay [5] it was 8.55 µM (active).

For `C[C@@]12C(=O)OC(=O)[C@@]1(C)C1CCC2O1`, the Potency is 1.48 µM (active) in assay [1]; 2.64 µM (active) in assay [2]; 1.32 µM (active) in assay [3]; 0.833 µM (active) in assay [4]; 1.66 µM (active) in assay [5].

Take `CCCCC(=O)O[C@]1(C(=O)CO)[C@@H](C)C[C@H]2[C@@H]3CCC4=CC(=O)C=C[C@]4(C)[C@@]3(F)[C@@H](O)C[C@@]21C`: the Potency result in assay [1], in assay [2] and in assay [3] was “inactive” in each case.

As for `NC1=N[C@H]2[C@H](CS[C@H]2CCCCC(=O)O)N1`, the Potency result in assay [1], in assay [2], in assay [3] and in assay [4] was “inactive” in each case.

Regarding `C[C@H]1O[C@H](O[C@H]2[C@H](O)[C@@H](O)[C@@H](O[C@H]3[C@H](O)[C@@H](O)C(O)O[C@H]3CO)O[C@H]2CO)[C@H](O)[C@@H](O)[C@H]1N[C@H]1C=C(CO)[C@@H](O)[C@H](O)[C@@H]1O` (stereo not given in full), the Potency result in assay [1], in assay [2] and in assay [4] was “inactive” throughout.

`N#CNC(=NCCCCCCOc1ccc(Cl)cc1)Nc1ccncc1`: the Potency in assay [1] is 20.9 µM (active); in assay [2], 16.6 µM (active); in assay [3] it was 0.0187 µM (active); in assay [4], 0.0066 µM (active); in assay [5], 0.0469 µM (active).

In the case of `O=C(O)CCCCCC(=O)NN=C1CCCC1`, the Potency result in assay [1], in assay [2], in assay [3], in assay [4] and in assay [5] was “inactive” throughout.

As for `C[C@H](NC(=O)[C@@H](O)c1cc(F)cc(F)c1)C(=O)N[C@@H]1C(=O)N(C)c2ccccc2-c2ccccc21`, the Potency result in assay [1], in assay [2], in assay [3], in assay [4] and in assay [5] was “inactive” each time.

For `CN[C@H](CC(C)C)C(=O)N[C@H]1C(=O)N[C@@H](CC(N)=O)C(=O)N[C@@H]2C(=O)N[C@H]3C(=O)N[C@H](C(=O)N[C@H](C(=O)O)c4cc(O)cc(O)c4-c4cc3ccc4O)[C@H](O)c3ccc(c(Cl)c3)Oc3cc2cc(c3O[C@@H]2O[C@H](CO)[C@@H](O)[C@H](O)[C@@H]2O[C@H]2C[C@](C)(N)[C@H](O)[C@H](C)O2)Oc2ccc(cc2Cl)[C@H]1O`, the Potency result in assay [1], in assay [2], in assay [3] and in assay [4] was “inactive” in each case. In addition, the Potency in assay [5] was 0.0023 µM (active).

Turning to `COc1cc2c(cc1OC)[C@@H]1C(=O)c3ccc4c(c3O[C@@H]1CO2)C=CC(C)(C)O4`, the Potency in assay [1] was 4.18 µM (active); in assay [2], 8.33 µM (active); in assay [3], 0.0935 µM (active); in assay [4], 0.059 µM (active); in assay [5] it was 0.0235 µM (active).

`O=C(NCc1ccccc1)[C@H](Cc1ccccc1)NC(=O)[C@@H]1O[C@@H]1C(=O)NCCc1ccc(O)cc1`: in assay [1], the Potency entry is “inactive”. In addition, the Potency in assay [2] was 0.0833 µM (active); in assay [3] it was 20.9 µM (active).

Consider `CC(=CC(=O)Nc1ccccc1C(=O)O)c1ccc2ccccc2c1`, for which the Potency result in assay [1] is “inactive”. Also, the Potency in assay [6] and in assay [5] was 14.8 µM (active) throughout.
